PubChem BioAssay
Activity calls are given as the source filed them.

Legend:
[1] = system: Human papillomavirus type 1a protein E7 (residues 44-93); assay: HPV1a E7 fragment binders on microarrays, primary screen, biochemical, small-molecule microarray, residues 44-93, 635 nm fluorescence (AID 1108); conditions: small-molecule microarray binding, fluorescence 635 nm; higher = more signal;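 note: E7 fragment applied at 1 µg/mL in TBST for 1 h at 4 C; score combines spot fluorescence with its signal to noise ratio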
[2] = modulators of HCV replicon luciferase signal, primary screen, HCV replication inhibitor project, Huh7 cells, luciferase reporter (AID 1109); conditions: 48 h, higher = more signal;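 note: huh7 hepatoma cells harbouring a luciferase neomycin HCV replicon reporter; luciferase luminescence as measure of HCV replicon replication; test concentration not given here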
[3] = molecular target: Left-right determination factor 2 (Homo sapiens) (UniProt O00292); assay: LEFTY2 binders on small-molecule microarrays, primary screen, biochemical, small-molecule microarray, 635 nm fluorescence scan (AID 1110); conditions: LEFTY2 binding, higher = more signal
Left-right determination factor 2 (Homo sapiens), sequence (O00292 whole entry, looked up): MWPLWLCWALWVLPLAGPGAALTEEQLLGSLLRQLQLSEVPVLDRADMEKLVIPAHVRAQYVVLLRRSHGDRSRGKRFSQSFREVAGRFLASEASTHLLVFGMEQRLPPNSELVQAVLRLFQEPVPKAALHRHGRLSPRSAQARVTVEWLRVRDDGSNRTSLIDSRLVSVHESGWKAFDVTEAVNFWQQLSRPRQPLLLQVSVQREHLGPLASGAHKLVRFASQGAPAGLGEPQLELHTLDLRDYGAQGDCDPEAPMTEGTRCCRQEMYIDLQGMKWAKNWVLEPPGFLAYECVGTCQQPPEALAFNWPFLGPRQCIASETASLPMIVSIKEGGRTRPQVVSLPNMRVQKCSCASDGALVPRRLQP

[4] = molecular target: Calmodulin-1 (Homo sapiens) (UniProt P0DP23); assay: CALM1 binders on microarrays, EGTA buffer, profiling panel, biochemical, small-molecule microarray, Cy5-labelled CALM1 (AID 1111); conditions: Cy5-CALM1 binding fluorescence, higher = more signal;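 note: labelled calmodulin applied in Tris saline Tween buffer holding calcium plus EGTA and DTT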
[5] = molecular target: Calmodulin-1 (Homo sapiens) (UniProt P0DP23); assay: calcium-bound CALM1 binders on microarrays, profiling panel, artefact control for SMM control-protein annotation, biochemical, small-molecule microarray, Cy5-labelled CALM1, plus calcium (AID 1112); conditions: Cy5-CALM1 binding fluorescence, higher = more signal;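 note: score merges spot fluorescence with signal to noise from triplicate slides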
[6] = small-molecule microarray binders of probe aWnt5a, primary screen, biochemical, biotinylated probe, 635/667 nm fluorescence (AID 1113); conditions: higher = more signal;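 note: score merges 667 nm fluorescence intensity with signal-to-noise per printed feature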
[7] = small-molecule microarray binders of probe aShh, primary screen, biochemical, biotinylated probe, 635/667 nm fluorescence (AID 1114); conditions: higher = more signal;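 note: probe is biotin-labelled aShh protein from a stem cell growth factor screen; measures binding of labelled protein to compounds printed on the slide; score merges feature fluorescence at 667 nm with signal-to-noise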
[8] = small-molecule microarray binders of probe aNog, primary screen, biochemical, biotinylated probe, 635/667 nm fluorescence (AID 1115); conditions: higher = more signal;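 note: probe is biotinylated aNog protein used at 0.15 µg/mL for 1 h at 4 C; z-score combines 667 nm fluorescence of each spot with its signal to noise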
[9] = molecular target: Torsin-1A-interacting protein 1 (Homo sapiens) (UniProt Q5JTV8); assay: LAP1 binders from COS7 cell lysate, primary screen, small-molecule microarray, 635/667 nm fluorescence (AID 1116); conditions: COS7-hLAP1 lysate binding, 635 nm fluorescence, higher = more signal
Torsin-1A-interacting protein 1 (Homo sapiens), sequence (Q5JTV8 whole entry, looked up): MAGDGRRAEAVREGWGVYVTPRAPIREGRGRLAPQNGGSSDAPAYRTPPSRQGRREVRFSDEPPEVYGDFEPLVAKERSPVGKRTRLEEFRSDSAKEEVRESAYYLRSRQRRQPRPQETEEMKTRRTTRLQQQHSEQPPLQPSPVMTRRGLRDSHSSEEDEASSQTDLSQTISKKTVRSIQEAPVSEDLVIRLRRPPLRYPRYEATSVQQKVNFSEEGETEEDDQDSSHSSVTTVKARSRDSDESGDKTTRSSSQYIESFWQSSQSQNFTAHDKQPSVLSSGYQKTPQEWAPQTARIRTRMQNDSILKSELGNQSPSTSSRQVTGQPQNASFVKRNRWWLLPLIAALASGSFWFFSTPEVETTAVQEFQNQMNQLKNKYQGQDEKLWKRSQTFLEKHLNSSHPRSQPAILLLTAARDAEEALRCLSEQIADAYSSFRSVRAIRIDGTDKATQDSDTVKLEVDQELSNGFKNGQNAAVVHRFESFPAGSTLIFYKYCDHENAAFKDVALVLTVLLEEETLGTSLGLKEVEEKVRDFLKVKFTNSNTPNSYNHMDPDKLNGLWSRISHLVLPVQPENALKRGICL

[10] = molecular target: Alpha-bungarotoxin (Bungarus multicinctus) (UniProt P60615); assay: alpha-bungarotoxin binders on microarray, profiling panel, artefact control for SMM control protein annotation, biochemical, small-molecule microarray, Alexa647 label, 635/667 nm fluorescence (AID 1117); conditions: alpha-BTX-A647 binding fluorescence, higher = more signal
Alpha-bungarotoxin (Bungarus multicinctus), sequence (P60615 whole entry, looked up): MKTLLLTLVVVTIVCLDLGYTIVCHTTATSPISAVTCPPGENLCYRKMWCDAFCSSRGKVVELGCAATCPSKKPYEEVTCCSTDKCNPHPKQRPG

Albumin (Bos taurus) = Albumin (Bos taurus) (UniProt P02769); assay: bovine serum albumin binders on microarray, profiling panel, artefact control for SMM control protein annotation, biochemical, small-molecule microarray, Alexa647 label, 635/667 nm fluorescence (AID 1118); conditions: BSA-A647 binding, fluorescence 635 nm, higher = more signal;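 note: score merges 667 nm emission intensity and signal-to-noise per printed compound spot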
Albumin (Bos taurus), sequence (P02769 whole entry, looked up): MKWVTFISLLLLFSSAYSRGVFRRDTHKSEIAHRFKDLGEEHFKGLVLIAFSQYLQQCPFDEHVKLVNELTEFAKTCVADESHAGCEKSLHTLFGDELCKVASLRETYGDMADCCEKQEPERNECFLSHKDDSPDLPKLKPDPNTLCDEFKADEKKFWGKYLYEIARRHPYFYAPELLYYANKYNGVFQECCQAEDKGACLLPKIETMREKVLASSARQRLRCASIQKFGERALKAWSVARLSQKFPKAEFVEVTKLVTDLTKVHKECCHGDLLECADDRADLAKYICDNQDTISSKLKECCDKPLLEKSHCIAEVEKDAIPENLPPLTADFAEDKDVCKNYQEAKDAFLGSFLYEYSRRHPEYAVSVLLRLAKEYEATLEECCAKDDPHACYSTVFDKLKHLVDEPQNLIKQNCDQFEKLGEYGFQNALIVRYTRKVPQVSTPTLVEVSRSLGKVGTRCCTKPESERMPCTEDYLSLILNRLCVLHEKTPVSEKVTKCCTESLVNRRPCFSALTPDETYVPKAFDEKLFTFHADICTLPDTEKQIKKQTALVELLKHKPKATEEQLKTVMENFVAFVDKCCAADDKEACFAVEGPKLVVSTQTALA

[11] = small-molecule microarray binders of probe aXIP, primary screen, biochemical, NeuroSMM set, 635/667 nm fluorescence (AID 1119); conditions: higher = more signal, called active from +8 up or from −8 down;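 note: probe is the protein aXip251-270 applied at 1 µg/mL to compound-printed slides; binding of probe to printed compounds measured as 667 nm fluorescence plus signal to noise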
[12] = small-molecule binders of probe aNOTCH3, primary screen, biochemical, small-molecule microarray, 635/667 nm fluorescence (AID 1120); conditions: higher = more signal;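 note: probe is a biotin-tagged antibody raised against NOTCH3 rather than NOTCH3 protein; score merges spot fluorescence near 667 nm with spot signal to noise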
[13] = small-molecule binders of probe aNOTCH2, primary screen, biochemical, small-molecule microarray, 635/667 nm fluorescence (AID 1121); conditions: higher = more signal;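 note: score merges feature fluorescence read at 667 nm with its signal to noise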
[14] = molecular target: Carbonic anhydrase 2 (Homo sapiens) (UniProt P00918); assay: CAII small-molecule binders, profiling panel, biochemical, small-molecule microarray, Alexa647-labelled CAII (AID 1122); conditions: CAII-A647 binding fluorescence, higher = more signal
[15] = COS7 lysate on small-molecule microarray, probe aHis, 635 nm (AID 1123); conditions: COS7 cell lysate, fluorescence, higher = more signal;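 note: z-score combines 667nm fluorescence intensity with signal-to-noise per printed compound spot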
[16] = compound binding in COS7 lysate, probe aLAP1, primary screen, cell lysate, small-molecule microarray (AID 1124); conditions: probe aLAP1, fluorescence, higher = more signal;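 note: lysate comes from COS7 cells expressing LAP1 and is applied at 0.3 µg/mL; score merges spot fluorescence near 667 nm with signal-to-noise over triplicate slides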
Sam68 (KHDRBS1) = assay: Sam68 small-molecule binders, primary screen, biochemical, small-molecule microarray, 635 nm fluorescence (AID 1125); conditions: small-molecule microarray binding, higher = more signal;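 note: score merges 667 nm channel intensity with signal to noise over triplicate slides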
[17] = system: Chordin-like protein 2 (CHRDL2); assay: CHRDL2 small-molecule binders, primary screen, biochemical, small-molecule microarray, 635 nm fluorescence (AID 1126); conditions: small-molecule microarray binding, fluorescence 635 nm; higher = more signal;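 note: printed compound slides probed with Chrdl2 protein at 4 µg/mL for 1 h at 4 C; score merges 667 nm emission intensity with signal to noise over three replicate slides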
[18] = molecular target: Concanavalin-A (Canavalia ensiformis) (UniProt P02866); assay: ConA small-molecule binders, primary screen, artefact control for SMM control protein annotation, biochemical, small-molecule microarray, Alexa647 label, 635 nm (AID 1127); conditions: ConA-A647 binding fluorescence, higher = more signal;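 note: z combines 667 nm emission intensity with signal-to-noise across three replicate slides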
Concanavalin-A (Canavalia ensiformis), sequence (P02866 whole entry, looked up): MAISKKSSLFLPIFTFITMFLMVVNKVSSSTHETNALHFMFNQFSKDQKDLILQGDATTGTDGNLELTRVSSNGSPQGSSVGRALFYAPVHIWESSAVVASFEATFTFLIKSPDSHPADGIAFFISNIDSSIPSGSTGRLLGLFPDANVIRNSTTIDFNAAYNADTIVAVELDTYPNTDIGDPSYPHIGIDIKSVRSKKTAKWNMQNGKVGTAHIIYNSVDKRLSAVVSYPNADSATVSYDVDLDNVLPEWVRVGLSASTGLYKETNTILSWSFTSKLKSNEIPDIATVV

| Structure (SMILES) | composite z-score [1] | z-score [2] | composite z-score [3] | composite z-score [4] | composite z-score [5] | composite z-score [6] | composite z-score [7] | composite z-score [8] | composite z-score [9] | composite z-score [10] | composite z-score (Albumin (Bos taurus)) | composite Z-score [11] | composite z-score [12] | composite z-score [13] | composite z-score [14] | composite z-score [15] | composite z-score [16] | composite z-score (Sam68 (KHDRBS1)) | composite z-score [17] | composite z-score [18] |
| --- | --- | --- | --- | --- | --- | --- | --- | --- | --- | --- | --- | --- | --- | --- | --- | --- | --- | --- | --- | --- |
| C=CCC(OC(C)=O)[C@@H]1[C@@H](N(Cc2ccc(-c3ccccc3)cc2)C(=O)c2cccc3ccccc23)c2cc(OCCCO)ccc2N1C(=O)Cc1ccc(OC)cc1 (stereo not given in full) | -0.69 | -0.235 | -0.526 | -0.424 | 0.618 | -0.0405 | -0.0293 | -0.202 | -0.278 | 0.313 | -0.276 | -0.064 (inactive) | 0.222 | 0.0092 | -0.208 | -0.212 | -0.338 | -0.205 | 0.475 | -0.0975 |
| CCOC(=O)C[C@H]1[C@H](OC(=O)c2ccccc2-c2ccccc2)[C@@H](NC(=O)C2CCCCC2)c2cc(OCCCO)ccc2N1C(=O)c1ccc2ccccc2n1 | 1.31 | -1.71 | 0.358 | 0.236 | -0.24 | -0.0087 | 0.0611 | 0.0707 | -0.0006 | 0.026 | 0.632 | 0.0805 (inactive) | 0.0553 | -0.037 | 0.258 | 0.249 | 0.358 | 1.07 | 0.162 | -0.0181 |
| CC(C)NC(=O)[C@@]1(C)c2ccccc2C(=O)N(Cc2ccccc2)[C@H]1c1ccc(CO)cc1 | 0.864 | -0.957 | -1.47 | -0.155 | -0.672 | -0.0819 | -0.209 | -0.45 | -0.922 | 0.386 | 0.489 | -0.621 (inactive) | -0.432 | -0.153 | 0.692 | 1.86 | 0.329 | 0.696 | -1.6 | 0.537 |
| COc1ccc([Si](C)(C)[C@H]2[C@H](CCO)O[C@@]3(C(=O)N(Cc4ccc(NC(=O)[C@H](C)O)cc4)c4ccccc43)[C@@H]2C)cc1 | 1.42 | -5.22 | 0.378 | 1.19 | 0.0314 | -0.105 | 0.318 | 0.686 | 0.989 | 1.24 | 0.494 | 0.515 (inactive) | 0.0643 | -0.164 | 0.488 | 1.9 | 0.0861 | 1.32 | 0.101 | 0.897 |
| C=CC[C@]1(C(=O)NCC(O)CO)COC(c2ccc(OCCCO)cc2)=N1 (stereo not given in full) | -0.683 | 0.412 | -0.531 | -0.189 | 0.202 | 0.0618 | 1.01 | -0.21 | 1.53 | -1.21 | -0.506 | -0.181 (inactive) | 0.0897 | -0.0209 | 0.674 | 1.56 | 0.553 | -0.174 | -0.582 | -1.45 |
| COc1cc(CO)cc(I)c1O[C@H]1C=C(C(=O)NCCO)C[C@@H](NC2CCCCCC2)[C@@H]1O | 1.15 | -4.13 | 0.867 | 0.475 | -0.572 | -0.129 | -0.0769 | -0.0345 | 0.484 | 0.0323 | 0.441 | -0.228 (inactive) | 0.106 | -0.161 | 0.579 | -0.103 | 0.993 | 1.33 | 0.714 | 0.747 |
